HP1b chromo inh: inhibitors of HP1-beta chromodomain binding to methylated histone tails; Potency, µM (titrated, usually from 114 µM), inactives show top-dose activity change, negative = inhibition, most hits filed as inhibitors; 0.56% of 390,000 active; AlphaScreen HP1-beta / biotin-H3K9me3 peptide binding; note: potency is the fitted concentration of half-maximal effect; nearly all actives have a fitted effect of over 70% in size
Target sequence (P83916 whole entry, looked up): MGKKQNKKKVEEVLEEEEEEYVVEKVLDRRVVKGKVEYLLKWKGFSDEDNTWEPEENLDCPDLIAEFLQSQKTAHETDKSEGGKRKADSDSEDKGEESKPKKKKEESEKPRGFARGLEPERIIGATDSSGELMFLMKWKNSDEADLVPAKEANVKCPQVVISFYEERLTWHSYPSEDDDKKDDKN
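AlphaScreen: HP1-beta (50 nM) preformed 30 min with biotin-H3(1-18)K9me3 peptide (50 nM) in PBS pH 7.4, 0.01% Tween-20. Compound added for 30 min at RT, then streptavidin donor/nickel chelate acceptor beads (10 ug/mL) for 30 min.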
BAZ2B inh: blocks human BAZ2B; Q9UIF8; AlphaScreen BAZ2B-H3K14Ac peptide displacement; Potency, µM (highest dose often 114 µM), for the others: at the highest dose activity change, negative = inhibition, hits mostly inhibitors; 4.4% of 360,000 active; AID 504333; note: potency is the fitted concentration of half-maximal effect; % is set by controls: 0 for no effect and ±100 for the full control effect; nearly all actives have a fitted effect of over 60% in size
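Inhibition is scored as reduced AlphaScreen emission. The BAZ2B/b-H3(5-23)K14Ac complex (50 nM each) in PBS pH 7.4, 0.01% Tween-20 meets compound (up to 110 uM) for 30 min at RT before bead addition.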
JMJD2A Tudor: blocks the human JMJD2A Tudor domain; O75164; AlphaScreen JMJD2A-Tudor / H3K4me3 peptide binding; Potency, µM (titrated, usually from 114 µM), for the others: at the top dose activity change, negative = inhibition, hits mostly inhibitors; 4.4% of 390,000 active; AID 504339; note: potency is the fitted concentration of half-maximal effect; % is set by controls: 0 for no effect and ±100 for the full control effect; nearly all actives have a fitted effect of over 50% in size
Six1-Eya2 inh: Six1/Eya2 interaction inhibition; Q15475+O00167; AlphaScreen GST-Six1/His-Eya2 binding, biochemical; active compounds read low; activity change, % (test concentration not listed); 0.56% of 360,000 active; AID 651725; in the data active = activity change below about -65%; inconclusive = mostly about -30% to -63%; note: % is set by controls: 0 for no effect and ±100 for the full control effect
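Homogeneous AlphaScreen proximity assay pairing GST-Six1 with His-tagged Eya2 (added as 5X mix: 250 nM and 500 nM) in 50 mM Tris pH 8.0, 300 mM NaCl, 1 mM TCEP. Glutathione donor and nickel acceptor beads; 1 h, 37 °C, dark.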
G9a block: inhibitors of human histone lysine methyltransferase G9a; Q96KQ7; G9a H3K9 monomethylation, AlphaScreen, 2 h; Potency, µM (highest dose often 102 µM), without a hit: at the top dose activity, negative = inhibition, actives largely listed as inhibitors; 8.8% of 350,000 active; note: potency is the fitted concentration of half-maximal effect; % is set by controls: 0 for no effect and ±100 for the full control effect; nearly all actives have a fitted effect of over 75% in size
Target sequence (Q96KQ7 913-1193 limits assumed): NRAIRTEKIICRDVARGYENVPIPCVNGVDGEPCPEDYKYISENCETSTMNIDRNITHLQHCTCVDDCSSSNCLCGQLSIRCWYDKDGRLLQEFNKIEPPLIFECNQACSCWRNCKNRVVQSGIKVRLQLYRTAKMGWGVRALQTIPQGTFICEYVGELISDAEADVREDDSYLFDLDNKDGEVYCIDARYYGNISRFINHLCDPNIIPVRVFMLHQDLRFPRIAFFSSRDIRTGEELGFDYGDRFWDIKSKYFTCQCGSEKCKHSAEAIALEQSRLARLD
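G9a (20 nM) was preincubated 15 min with compound, then reacted 2 h at room temperature with 500 nM biotin-H3K9 peptide and 20 µM SAM. Monomethyl-H3K9 detected by AlphaScreen using anti-H3K9me1 antibody.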
CtBP-E1A blk: blocks the CtBP interaction with E1A | AlphaScreen GST-E1A/His-CtBP binding, 1536-well; active compounds read low | activity change, % (no concentration beside the values) | 0.49% of 340,000 active; in the data active = activity change below about -65%; inconclusive = mostly about -30% to -63%; note: % is set by controls: 0 for no effect and ±100 for the full control effect
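GST-E1A and His-tagged CtBP (125 nM each as 5X stock) were preincubated with pin-transferred compound for 2 h at 37 °C in the dark, then glutathione donor and nickel acceptor beads were added for 1 h before AlphaScreen reading.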
* = called active by the depositor; ? = inconclusive; / = no result shown; [ ] = another dose, or the depositor's remark. In the library only some 10% were active in any assay of this set; here they are far more common. Unless noted, calls come from the whole dose curve; as a rule, active = well fitted inhibition curve with a large enough effect; inconclusive = small, poorly fitted or top-dose-only effect; inactive = no such curve, though single readings can be large or run the other way.

SMILES	HP1b chromo inh	BAZ2B inh	JMJD2A Tudor	Six1-Eya2 inh	G9a block	CtBP-E1A blk
Cc1ccc(N2CCN(C(=O)c3cccs3)CC2)cc1C	5%	50µM*	-31%	-4	-8%[0.501 µM]	-21
c1cc2c3c(cccc3c1)C(N1CCOCC1)=N2	2%	-2%	-14%	4	/	-4
CC(O)CN(CCC(N)=O)CCC(N)=O (stereo not drawn)	-27%	56µM*	?	5	35µM*	10
O=C(NCC(c1ccco1)N1CCCCC1)c1ccc2c(c1)S(=O)(=O)c1ccccc1C2=O (stereo not drawn)	6%	?	?	-12	40µM*	/
COc1cc(NS(=O)(=O)c2ccc(NC(=S)NC(=O)/C=C/c3ccc(OC)c(OC)c3)cc2)ncn1	22µM*	13µM*	-24%[11.4 µM]	-17	40µM*	/
O=C(O)c1cc([N+](=O)[O-])ccc1NCc1ccccn1	27%	79µM*	79µM*	-5	23%[2.33 µM]	-1
O=C1NCCCC2c3c(cc(Br)c(O)c3Br)OC12N1CCOCC1 (stereo not drawn)	-30%	/	?	-1	?	-1
CNc1sc(C(=O)c2cccs2)c(N)c1-c1nc2ccccc2s1	-16%	-6%	50µM*	?	?	?
Cc1ccc(NC(=O)CNCc2cccs2)c(Br)c1	103%	-4%	-1%	2	?	22
COc1ccc(-c2nc3cc(NC(=O)c4ccc(C)cc4)ccc3o2)cc1Cl	20%	2%	-9%	/	-34%[59 µM]	/
N#CCC(=O)N/N=C/c1coc2ccccc2c1=O	24%	0%	-5%	-19	/	3
COC(=O)c1sc(NC(=O)c2ccco2)c(C#N)c1C	-25%[57 µM]	-25%	-13%	7	35µM*	/
COc1ccc(N2Cc3ccccc3C2=O)cc1	50%	-37%	-5%	0	-2%	1
CCC1=C(c2ccc(C)cc2)S(=O)(=O)N=C1N1CCC(C(=O)N2CCCCC2)CC1	?	-7%	-16%	/	9%[59 µM]	/
CCc1ccccc1NNC(=O)c1snnc1C	12%	-12%	-7%	-1	2.8µM*	-1
COCCNC(=S)N(CCc1c(C)[nH]c2ccc(Cl)cc12)Cc1cccs1	3%	/	?	-8	?	-12
S=C(NNc1ccc2ccccc2c1)NC1CCCCC1	28µM*	8.9µM*	4µM*	?	11µM*	?
CCC(=O)NC(=S)Nc1cccc(NC(=O)c2ccccc2Cl)c1	-1%	-1%	-6%[11.4 µM]	0	18µM*	-8
O[C@@H]1COC(Nc2ccc(N=Nc3ccccc3)cc2)C[C@@H]1O (stereo partly drawn)	?	?	?	-20	45µM*	?
O=[S+]([O-])(c1ccc2c(c1)OCCO2)N1CCN([S+](=O)([O-])c2ccccc2Br)CC1	/	/	-10%	/	/	/
Cc1ccc(CNC(=O)c2ccc3c(c2)nc2n3CCCC2)cc1	25%[57 µM]	2%	1%	/	10%[59 µM]	/
COC(=O)[C@]12CCCCC=C1N(Cc1ccccc1)C(=O)[C@H](CC(=O)N1CCC(c3ccccc3)CC1)C2	/	/	/	-20	/	-17
CCn1c(COc2ccccc2Cl)nnc1SCC(=O)Nc1ncccc1C	11%	0%	-5%	7	-2%[59 µM]	7
CCCCNc1c(-c2ccc(OC)c(SC3CCCCC3)c2)nc2ccc(C)cn12	21%	/	?	0	/	-28
CCN(CC)CCOC(=O)c1ccc(N/C=C(/C#N)c2nc(-c3ccc(OC)c(OC)c3)cs2)cc1	14µM*	-33%	35µM*	-6	1.6µM*	-8
COc1ccc(N(C)C(=O)c2nn(-c3ccc(C)cc3)c(=O)n(C)c2=O)c(OC)c1	20%[57 µM]	-8%	-10%	/	-11%[59 µM]	/
COC(=O)CSc1nc2sc3c(c2c(=O)n1-c1ccc(OC)cc1)CCN(C)C3	-6%	-7%	-25%	0	12%	1
COc1ccc(Cn2c(=O)sc3ccccc32)cc1	68%	71%	23%	23	24%[59 µM]	15
Oc1cccc(/C=N/Nc2cc(N3CCOCC3)nc(N3CCOCC3)n2)c1	-14%	?	?	-10	-12%[59 µM]	-16

Source: PubChem
